The record followed here is the supplement of paper PMC10723795.

± gives the standard deviation of the averaged measurements.

The test deals with CHON-002. Kind of test: nucleolar normality score relative to DMSO (fraction of DMSO control); RPE1 is a non-cancer human cell line; higher = more normal nucleoli (less nucleolar stress). The protocol: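 Selected screen hits were validated in hTERT lines (BJ5TA, CHON-002, RPE1) and cancer lines (DLD1, HCT116). Cells were immunostained for nucleolin and UBF and the nucleolar normality score was measured per field of view, with 4 fields per drug. Scores are normalized to each cell line's own DMSO control. Dose and time are not stated for this panel.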
The molecule `CC(C)c1cc(C(=O)N2Cc3ccc(CN4CCN(C)CC4)cc3C2)c(O)cc1O` [Onalespib] returned a nucleolar normality score of 0.383 ± 0.023.

For the molecule `CCc1cnn2c(NCc3ccc[n+]([O-])c3)cc(N3CCCC[C@H]3CCO)nc12` [Dinaciclib], the nucleolar normality score was found to be 0.201 ± 0.018.

Regarding `CN(C)CCNC(=O)c1cccn2c(=O)c3cc4ccccc4cc3nc12`, the nucleolar normality score is 0.0829 ± 0.03.

Molecule `Cc1nc(-c2cn3c(n2)-c2ccc(-c4cnn(C(C)(C)C(N)=O)c4)cc2OCC3)n(C(C)C)n1` [Taselisib] showed a nucleolar normality score of 0.444 ± 0.044.

`CC(C)n1nc(-c2ccc3oc(N)nc3c2)c2c(N)ncnc21` [Sapanisertib]: the nucleolar normality score turned out to be 0.4 ± 0.023.

In turn, `CN1CC[C@H](c2c(O)cc(O)c3c(=O)cc(-c4ccccc4Cl)oc23)[C@H](O)C1` [Flavopiridol] returned a nucleolar normality score of 0.181 ± 0.013.

`Cc1cnc(CNC(=O)c2c(=O)c3ccc(N4CCCN(C)CC4)nc3n3c2sc2ccccc23)cn1` yielded a nucleolar normality score of 0.487 ± 0.11.

For `CC(C)c1c2cc(-c3ccnc(NC4CCC(NC5CCOCC5)CC4)n3)ccc2nn1C` (configuration not stated), the nucleolar normality score worked out at 0.281 ± 0.015.

In turn, `COC[C@H](NC(=O)c1cnc(C)s1)C(=O)N[C@@H](COC)C(=O)N[C@@H](Cc1ccccc1)C(=O)[C@@]1(C)CO1` [Oprozomib] came in with a nucleolar normality score of 0.548 ± 0.036.

As for `CC(C)C[C@H](NC(=O)[C@H](CCc1ccccc1)NC(=O)CN1CCOCC1)C(=O)N[C@@H](Cc1ccccc1)C(=O)N[C@@H](CC(C)C)C(=O)[C@@]1(C)CO1` [Carfilzomib], the nucleolar normality score came to 0.453 ± 0.025.

For `COc1cccc2c1C(=O)c1c(O)c3c(c(O)c1C2=O)C[C@@](O)(C(=O)CO)C[C@@H]3O[C@H]1C[C@H](N)[C@H](O)[C@H](C)O1` [Doxorubicin], the nucleolar normality score turned out to be 0.182 ± 0.039.

`C=CCNC1=C2C[C@@H](C)C[C@H](OC)[C@H](O)[C@@H](C)/C=C(\C)[C@H](OC(N)=O)[C@@H](OC)/C=C\C=C(/C)C(=O)NC(=CC1=O)C2=O` gave a nucleolar normality score of 0.408 ± 0.035.
